# Most compounds without a hit are left out; they make up all but 4.3% or so of the library.
# MazEF act – MazEF (E. coli) toxin RNase activation. P0AE70. FAM/BHQ RNA-DNA oligo cleavage fluorescence, 5 h. activation, % at 20 µM. 350,000 tested, 0.32% active. AID 504720; in the data active = activation above about 50%
# Target sequence (P0AE70 whole entry, looked up): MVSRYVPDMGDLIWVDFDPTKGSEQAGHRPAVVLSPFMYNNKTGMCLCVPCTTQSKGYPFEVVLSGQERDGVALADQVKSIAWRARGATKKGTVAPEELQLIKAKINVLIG
# PfHsp40 rescue – restores yeast growth despite PfHsp40 toxicity; S. cerevisiae expressing PfHsp40, growth rescue, ATP luminescence; growth rescue, % at 12.5 µM; 340,000 tested, 0.68% active; in the data active = growth rescue above about 28%, passing the limit was not always enough; inconclusive = no clear call, values can overlap the other calls;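 also: yeast W303a lacking pdr1 and pdr3 grown in galactose medium; growth measured after three days at 30 °C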
# BoNT-F LC inh – BoNT F light chain protease inhibition. Multiplex microsphere protease cleavage assay, flow cytometry. inhibition, % at 10 µM. 360,000 tested, 0.22% active; in the data active = inhibition above about 35%, passing the limit was not always enough; inconclusive = no clear call, values can overlap the other calls; also: plate controls were buffer without enzyme for full effect and enzyme alone for no effect
# Anthrax LF prot – blocks Bacillus anthracis lethal factor protease. multiplex microsphere protease cleavage assay, LF. P15917. inhibition, % at 10 µM. 360,000 tested, 0.12% active; also: plate controls were buffer without enzyme for full effect and enzyme alone for no effect
# BoNT A protease – blocks Botulinum neurotoxin A light chain protease; multiplex microsphere protease substrate cleavage, flow cytometry; inhibition, % at 10 µM; 360,000 tested, 0.17% active; also: plate controls were buffer without enzyme for full effect and enzyme alone for no effect
# Autofluor counter – counter-screen for toxin protease inhibitors: compound fluorescence; compound autofluorescence counterscreen, microsphere flow cytometry; stronger effect = higher value; fluorescence intensity (concentration not given with the values); 360,000 tested, 3.1% active; AID 624483; in the data active = fluorescence intensity above about 16000; inconclusive = no clear call, values can overlap the other calls
# Numbers without * were called inactive; i = inactive; ? = inconclusive; nt = no result given. Rule as the data show it, unless noted: active = inhibition above about 30%; inconclusive = no clear call, values can overlap the other calls; inactive = below that.
SMILES,MazEF act,PfHsp40 rescue,BoNT-F LC inh,Anthrax LF prot,BoNT A protease,Autofluor counter
CCOc1ccc(NC(=O)C2CCN(C(=O)NCc3ccccc3)CC2)cc1,2,0,0,-2,2,22864*
O=C(CSc1nnc2n1CCCN2C(=S)Nc1ccc(Cl)cc1)c1ccccc1,-20,0,6,0,4,20424*
COc1cc(CN2CCN(Cc3ccc([N+](=O)[O-])cc3)CC2)c([N+](=O)[O-])cc1OC,-1,1,0,-1,0,2343
O=C(Oc1ccc(N(Cc2cccs2)C2=NS(=O)(=O)c3ccccc32)cc1)c1ccccc1,0,0,-4,-7,?,23485*
Cc1cc2occ(CC(=O)Nc3nccs3)c2cc1C(C)C,9,1,2,-2,?,22242*
O=C(Nc1ccc(F)cc1F)c1ccc(-n2cncn2)nc1,4,2,0,-4,?,21818*
Cc1cc(C)c2c(CN3CCN(c4ccccc4F)CC3)cc(=O)oc2c1,nt,nt,9,-8,-1,4197
COc1ccc2[nH]c(=O)c(CN(C)C(=O)c3ccncc3)cc2c1,-2,16,-3,0,-2,20262*
COc1cc2cc(C(c3nnnn3C3CCCC3)N3CCCCC3)c(=O)[nH]c2cc1OC (stereo unspecified),4,-1,-1,2,1,19432*
CCC(=O)Nc1cc(Cl)ccc1C(=O)O,-5,-1,2,2,?,19235*
COc1ccc(N2CCN(CNC(=O)c3ccccc3)CC2)cc1,5,1,?,19,?,3474
Cc1noc(C)c1COc1ccc(C(=O)N2CCN(S(=O)(=O)c3ccc(F)cc3)CC2)cc1,7,0,-7,-3,0,3710
O=[N+]([O-])c1ccc2c(c1)Cc1cc(O)ccc1-2,9,51*,-4,0,0,4547
COc1ccc(-c2noc(-c3ccccc3C(=O)NCC3CCCO3)n2)cc1 (stereo unspecified),9,0,-8,0,-1,6799
CCN1C(=O)[C@H]2[C@H]3CN=C(SCC(=O)c4ccccc4)N3[C@@](CC)(C(=O)OC)[C@H]2C1=O,-2,-1,-1,-1,0,3777
N#C/C(=C(/O)c1ccco1)c1nc2ccccc2s1,-9,-1,?,-17,-1,3187
Cc1ccc(NC(=O)c2sccc2SCc2cccc(C(F)(F)F)c2)cc1,-7,2,-12,-5,-7,22569*
COc1ccccc1C(CNC(=O)c1ccc(OCc2c(C)noc2C)cc1)N1CCCC1 (stereo unspecified),3,0,-4,-3,-6,15575
COc1cc(/C=C2\N=C(C)OC2=O)cc(OC)c1OC,2,0,4,-5,-4,2955
O=C1CCCCC(=O)[C@H](O)C[C@H](c2ccccc2)O1,nt,nt,-7,-1,1,5037
C/C=C/C=[N+](\[O-])C(C)/C(=N/O)c1ccc(F)cc1 (stereo unspecified),0,-1,-5,1,-2,16840*
C(=C\c1ccccc1)/CSc1nnc(-c2ccncc2)n1Cc1ccco1,-20,-1,-3,-1,0,2992
Cc1cccc(C(=O)OCc2cc3ccccc3[nH]c2=O)c1,77*,2,nt,nt,nt,nt
Nc1nc2cc(S(=O)(=O)N3CCOCC3)ccc2o1,-3,0,-3,1,1,3697
O=C1CC(NS(=O)(=O)c2cc(F)ccc2F)CN1c1ccc2c(c1)OCCO2 (stereo unspecified),5,-1,9,-2,7,4225
SMILES,MazEF act,PfHsp40 rescue,BoNT-F LC inh,Anthrax LF prot,BoNT A protease,Autofluor counter
Cc1ccc(NC(=O)N2CCC(c3nc4c(nnn4Cc4cccc(Cl)c4)c(=O)[nH]3)CC2)cc1,-7,12,-10,-2,0,9870
CCN1CCc2c(sc(NC(=S)NC(=O)c3ccccc3)c2C#N)C1,62*,1,-31,4,9,2402
CCCNC(=O)c1ccc2c(=O)c(O)c(-c3ccc(Cl)c([N+](=O)[O-])c3)[nH]c2c1,9,210*,-14,-11,0,2662
COc1cc(OC)nc(NC(=O)C(C)C)n1,4,1,12,1,0,4830
O=C(Nc1ccccc1C(=O)N1CCCCCC1)c1cccc([N+](=O)[O-])c1,8,0,nt,nt,nt,nt
CCCCC(=O)NNC(=S)NC(=O)c1ccc([N+](=O)[O-])cc1,7,0,-6,-7,-1,4412
O=C(CN1C(=O)CC(c2ccccc2)=Nc2ccccc21)NCc1ccccc1,2,119*,-1,-1,0,2455
COc1ccc(CCNC(=O)c2ccc(CS(=O)Cc3ccc(Cl)cc3)o2)cc1OC (stereo unspecified),4,0,8,-1,1,4843
O=C(CBr)c1ccc([N+](=O)[O-])c(CS(=O)(=O)c2ccc(Cl)cc2)c1,-3,0,?,-6,2,4216
O=C(COC(=O)c1ccc[nH]c1=O)Nc1cc(S(=O)(=O)N2CCCCCC2)ccc1Cl,3,0,-4,-1,1,5874
NCCc1c(-c2ccccc2)n(-c2ccccc2)c2ccccc12,1,-1,-14,-5,1,6409
COc1ccc(S(=O)(=O)NCC2CCC(C(=O)NCc3ccc(F)cc3)CC2)cc1 (stereo unspecified),3,0,11,9,-1,3906
COc1cccc(-c2csc(N3CCN(C(=O)Nc4ccc(F)cc4)CC3)n2)c1,9,-1,14,-2,0,3275
CCN(CC)C(=O)COc1ccc(S(=O)(=O)N2CCOCC2)cc1,9,0,3,0,0,16440*
CCCN1C(=O)CN(C2CCCCCC2)C(=O)C1c1ccc(C)cc1 (stereo unspecified),-6,-2,-2,2,-1,23066*
O=C(NCC1CCCO1)c1ccc(CS(=O)(=O)c2ccc(Br)cc2)o1 (stereo unspecified),-18,1,3,-3,0,6069
CCOc1ccc(NC(=O)CSc2nc3ccccc3nc2N2CCOCC2)cc1,-3,-1,-7,2,-1,5937
CN(C)C(CNC(=O)c1cc(-c2ccco2)nc2ccccc12)c1ccccc1 (stereo unspecified),-7,0,0,-8,0,4388
COC(=O)c1ccc(N/C(C)=C/C(=O)c2ccc(C)o2)cc1,4,-1,-1,-4,0,16289*
Cc1ccc(C(=O)Nc2ccc(C(=O)N3CCCCC3)cc2)o1,-2,-2,-11,2,-4,?

# High-throughput results: PubChem, several laboratories
